Compound activity deposited in PubChem by National Center for Advancing Translational Sciences (NCATS).
GLS inh = inhibitors of human glutaminase (GLS) | Potency, µM (top dose mostly 45.5 µM), without a hit: at the top dose activity change, negative = inhibition, actives largely listed as inhibitors | O94925 | 410,000 compounds, 0.21% hits | GLS enzymatic activity, qHTS titration; also: % is scaled to controls: 0 for no effect and ±100 for the full control effect
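hKGA in 45 mM KH2PO4 pH 8.2, 0.02% Tween-20 with pin-transferred compounds; 1 mM L-glutamine (stock) plus glutamate oxidase/HRP/Amplex Red coupling added. Fluorescence read initially and after 30 min at RT.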
GLP1R inv ag = acts as inverse agonist at human GLP-1 receptor. AID 624417. Potency, µM (top dose mostly 38.3 µM), for the others: at the highest dose activity change, negative = inhibition, actives largely listed as inhibitors. P43220. HEK293 GLP-1R CRE-luciferase, luminescence, 24 h; GLP-1R form is constitutively active. 410,000 compounds, 1.6% hits; also: % is scaled to controls: 0 for no effect and ±100 for the full control effect; nearly all actives have a fitted effect of over 55% in size
Target sequence (P43220 whole entry, looked up): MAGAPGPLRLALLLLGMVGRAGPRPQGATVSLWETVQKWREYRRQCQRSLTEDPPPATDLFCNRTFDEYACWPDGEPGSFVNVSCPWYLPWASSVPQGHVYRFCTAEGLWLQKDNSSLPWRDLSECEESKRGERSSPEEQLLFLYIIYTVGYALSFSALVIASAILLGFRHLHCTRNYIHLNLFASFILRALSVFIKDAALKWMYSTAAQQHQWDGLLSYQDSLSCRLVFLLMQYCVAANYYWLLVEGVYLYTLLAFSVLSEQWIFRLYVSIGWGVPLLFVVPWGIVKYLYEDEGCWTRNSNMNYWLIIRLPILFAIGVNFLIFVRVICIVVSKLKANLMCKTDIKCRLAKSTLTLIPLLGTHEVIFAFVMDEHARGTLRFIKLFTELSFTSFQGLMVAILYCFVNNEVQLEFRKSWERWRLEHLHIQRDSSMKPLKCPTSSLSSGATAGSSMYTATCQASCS
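Constitutively active GLP-1R drives a cAMP-responsive luciferase in stably transfected HEK293 cells; test compounds are added after overnight (12 h) attachment and left 24 hr, and signal loss in luminescence marks inhibition.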
PTHR1 ag = agonists of human PTHR1 parathyroid hormone receptor | 410,000 compounds, 0.075% hits | Potency, µM (doses to about 115 µM), without a hit: at the top dose activation, hits mostly activators | HEK293 GP2 PTHR1 cells, GloSensor cAMP luminescence, 1 h | AID 743266; also: nearly all actives have a fitted effect of over 55% in size
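HEK-293-derived GP2 cells expressing PTHR1 and a GloSensor cAMP reporter, 3,000/well, plated overnight, given luciferin plus IBMX (each 0.5 mM as added) for 1 h at 37 °C, then compound for 1 h at 37 °C. Luminescence was read after 15 min at room temperature.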
12-LOX inh = inhibitors of human 12S-lipoxygenase ALOX12. P18054. purified 12hLO, xylenol orange hydroperoxide absorbance. AID 1671190. 580,000 compounds, 1.1% hits. Potency, µM (doses to about 108 µM), inactives show at the highest dose activity change, negative = inhibition, most hits filed as inhibitors; also: % is scaled to controls: 0 for no effect and ±100 for the full control effect
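Hydroperoxide product was detected by ferrous iron/xylenol orange as the 573 to 405 nm absorbance ratio. Arachidonic acid at 40 uM (final) was turned over for 30 min at room temperature by 150 nM human 12hLO, pH 7.0 Hepes buffer, after 15 min compound preincubation.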
GLP1R ag = GLP-1 receptor (human) agonism. P43220. HEK293 GLP-1R CRE-luciferase, luminescence, 4-6 h; cells express a hypersensitive GLP-1R form. Potency, µM (doses to about 45.6 µM), inactives show at the top dose activation, most hits filed as activators. 380,000 compounds, 0.007% hits; also: % of control where 0% means no effect
GRP78 ERSR act = inducers of ER stress response in human glioma cells; U87-MG GRP78 promoter luciferase reporter, 16 h; AID 602332; 420,000 compounds, 0.02% hits; Potency, µM, for the others: at the top dose activation, hits mostly activators; also: series mostly up to about 76 µM; % of control where 0% means no effect; nearly all actives have a fitted effect of over 35% in size
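Stably transfected U87-MG glioma cells carrying a GRP78-based luciferase sensor; 16 h compound incubation. Luminescence end-point read 10 min after Bright-Glo addition at room temperature.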
The depositor's hits bear a star; i = inactive; u = inconclusive; x = not tested or not shown; ! = a repeat was not active; [ ] = another dose, or the depositor's remark. Shown are actives, neighbours in structure and some others; about 2.3% of the full set was active somewhere. Calls follow the shape of the dose curve; as a rule, active = well fitted curve in the direction sought with a large enough effect; inconclusive = small, poorly fitted or top-dose-only effect, or another doubt; inactive = no such curve, though single readings can be large; an effect the other way counts as inactive or inconclusive. Potency is read from the fitted curve at half-maximal effect.

SMILES	GLS inh	GLP1R inv ag	PTHR1 ag	12-LOX inh	GLP1R ag	GRP78 ERSR act
O=C(CS(=O)(=O)c1nc(-c2ccc(Cl)cc2)cn1-c1ccccc1)Nc1cccc(Cl)c1	0.0%	u	-26.2%	-20.5%	x	1.6%
COc1ccc(N(Cc2ccccc2)C(=O)c2nc(S(C)(=O)=O)ncc2Cl)cc1	8.3%	10µM*	-26.0%	4.0%	x	-10.7%
CC(C)NC(=O)N[C@H]1C[C@@H](Cc2cc(CN3CCN(c4ccccc4)CC3)on2)C1(C)C	x	x	x	-4.3%	x	x
CCNc1nc(NCC)nc(OCCOC(=O)c2ccccc2)n1	-6.2%	10.1%	-4.1%[57.5 µM]	-0.2%	8.3%	-0.2%
CCCOc1ccc(CSCCNC(=S)Nc2ccccc2)cc1	14.0%	u	-7.6%	u	-3.7%	-2.5%
Cc1onc(-c2ccccc2)c1C(=O)NC(=S)NNC(=O)c1ccccc1O	3.1%	2.82µM*	-18.5%	u	0.9%	u
CCOC(=O)c1sc(NC(=O)Nc2cccc(Cl)c2)cc1C	1.9%	3.55µM*	-24.7%	-15.9%	-13.0%	4.3%
CCC1C/C(=C\c2cccnc2)C(=O)/C(=C/c2cccnc2)C1 (stereo unspecified)	5.4%	3.55µM*	-42.5%	-12.6%	-42.0%	-15.1%
CCn1cc(C(=O)NC2CCCCC2C)c(=O)c2ccc(C)nc21 (stereo unspecified)	-0.3%	0.7%	-66.6%	15.8µM*	5.8%	0.4%
COc1ccc(NC(=O)CCn2nc(-c3ccc(C)cc3)c3ccccc3c2=O)cc1C(N)=O	x	x	x	-21.9%	x	x
CC(/C=C1\SC(=S)N(CCCC(=O)Nc2ccc(C(=O)O)cc2)C1=O)=C\c1ccccc1	0.2%	6.8%	-41.9%	44.7µM*	0.7%	4.5%
CCCCOc1ccc(C(O)C(CN2CCOCC2)c2ccccc2)cc1 (stereo unspecified)	9.8%	10µM*	-24.8%	3.2%	-0.7%	-3.2%
Nc1nccnc1C(=O)Nc1cccc(NC(=O)c2ccccc2)c1	x	x	x	9.1%	x	x
CCCC[n+]1c(NCc2cc(Br)cc(Br)c2[O-])[nH]c2ccccc21	x	x	x	-6.8%	x	x
S=c1[nH]nc(C23CC4CC(CC(C4)C2)C3)n1Cc1ccco1	-24.9%	7.94µM*	-9.5%[57.5 µM]	u	-7.6%	-2.7%
O=C(COC(=O)c1ccccc1C(=O)c1ccc(-c2ccccc2)cc1)c1ccccc1	x	x	x	-4.1%	x	x
O=C(C[C@H]1NC(=O)c2ccccc2NC1=O)NCCc1ccc(O)cc1	x	x	x	26.0%	x	x
COC(CN(C(=O)CCl)C(C(=O)NC1CCCCC1)c1ccccc1C)OC (stereo unspecified)	-6.7%	10µM*	-57.0%	u	-9.7%	-13.4%
CC(C)CC1=NN(C(=O)c2ccncc2)C(O)(C(F)(F)F)C1 (stereo unspecified)	u	1.12µM*	-4.8%	32.3%	-0.5%	-2.9%
COc1ccc(NC(=O)COC(=O)c2c3c(nc4ccccc24)CCCC3)cc1Cl	-9.4%	3.55µM*	-27.8%	18.0%	-5.0%	-3.3%
O=S(=O)(NCC(c1ccco1)N1CCN(c2ccc(F)cc2)CC1)c1ccccc1 (stereo unspecified)	3.6%	u	-22.8%	3.8%	x	-0.4%
CNC(=O)CN(C)c1nc(C(F)(F)F)nc2ccccc12	x	x	x	26.8%	x	x
C[C@H](CO)N1C[C@H](C)[C@@H](CN(C)Cc2ccc(Cl)c(Cl)c2)Oc2c(NS(=O)(=O)c3ccc(F)cc3)cccc2C1=O	2.2%	11.2µM*	-67.9%	-13.9%	-0.6%	-5.0%
O=C(CSc1nc2ccccc2s1)N1c2ccccc2Sc2ccc(C(F)(F)F)cc21	-1.7%	5.01µM*	i	5.3%	-4.4%	-3.3%
C#CCNC(=O)c1ccccc1NC(=O)c1cccc2cccnc12	x	x	x	-2.7%	x	x
SMILES	GLS inh	GLP1R inv ag	PTHR1 ag	12-LOX inh	GLP1R ag	GRP78 ERSR act
CCCCn1c(=O)c2ccccc2n2c(=S)[nH]nc12	12.6µM*	3.9%	i	6.31µM*	-1.0%	-0.1%
Fc1ccc(CNC2CCN(Cc3ccccc3)CC2)cc1	3.0%	u	-65.2%	-1.4%	0.4%	0.4%
CCN1CC(CN(C)Cc2cn(-c3ccc(C)cc3)nc2-c2ccc(F)cc2)CC1=O (stereo unspecified)	-4.1%	u	-10.2%	2.9%	13.1%	-1.0%
O=C(O)C(c1c[nH]c2ccc(Br)cc12)N1CCN(CCOc2ccc(Cl)cc2)CC1 (stereo unspecified)	x	x	x	-26.3%	x	x
[C-]#[N+][C@H](O[C@@H]1O[C@H](CO)[C@@H](O)[C@H](O)[C@H]1O)c1ccccc1	-5.7%	4.4%	-6.0%	-4.4%	16.7%	-1.7%
Clc1ccc2c(c1)c1cc(Cl)ccc1n2CN1CCOCC1	-0.1%	5.01µM*	-7.7%	-9.0%	-4.4%	1.3%
COc1ccccc1C1C=C(c2ccc(Cl)cc2)Nc2nc(-c3ccc(Cl)cc3)nn21 (stereo unspecified)	-10.1%	u	-83.3%	u	x	-3.4%
COc1ccc(C(=O)/C=C(\N)C(F)(F)F)c(O)c1	13.8%	0.0%	-17.1%[57.5 µM]	39.8µM*	3.3%	-3.3%
Cc1ccc(CN2CCC(c3cc(-c4cccs4)n[nH]3)CC2)cc1	0.0%	u	i	u	2.6%	-1.2%
CC(C)(c1ccccc1)c1ccc(OCCCNCCO)cc1	-7.1%	u	i	-60.5%	-6.5%	-6.1%
CN(C)C(=O)CCc1c(-c2ccc(F)cc2)[nH]c2ccc(F)cc12	x	x	x	29.6%	x	x
CN(CC(=O)NC(=O)NC1CCCCC1)Cc1ccc2ccccc2c1	x	x	x	10.9%	x	x
O=C1NC(=O)C(=Cc2ccc(Cl)cc2Cl)S1	21.6%	u	-37.5%	39.8µM*	-1.5%	-5.8%
O=C(N/N=C/c1ccccc1O)NC12CC3CC(CC(C3)C1)C2	3.0%	10µM*	-21.7%	-1.8%	21.5%	6.5%
O=[N+]([O-])c1cc(C(F)(F)F)cc([N+](=O)[O-])c1NCCNC(=S)Nc1ccc(Cl)c(Cl)c1	-8.8%	8.91µM*	-33.4%	u	-0.8%	1.4%
COc1ccc(C=O)c(OCc2cn(CC(=O)c3ccc(O)cc3)nn2)c1	-5.2%	8.1%	-16.8%	1.26µM*	-4.6%	-2.2%
Cc1cc(-c2nc3cc(NC(=O)C(C)C)ccc3o2)ccc1Br	x	x	x	-6.9%	x	x
COc1ccc2[nH]c(C(=O)N3CCN4CCS(=O)(=O)N(C5CC5)C(=O)C4C3)cc2c1 (stereo unspecified)	x	x	x	22.4µM*	x	x
CCOc1ccc(/C=C/C2=CC(C)(C)NC(=S)N2)cc1	u	u	-11.4%	39.8µM*	4.8%	-1.9%
CCC1(c2ccc(Cl)cc2)NC(=S)N(c2ccccc2)N1 (stereo unspecified)	-16.5%	16.9%	-15.5%	15.8µM*	5.5%	5.1%
CCOC(=O)c1c(NC(=O)CN2CCN(C)CC2)sc(C(=O)Nc2ccccc2)c1C	-1.5%	12.6µM*	i	-2.6%	17.5%	5.2%
COc1ccc(CNC(=S)NCc2ccc(Cl)cc2)cc1OC	4.1%	u	-31.7%	50.1µM*	3.8%	0.0%
Cc1cc(Cl)ccc1NNC(=O)c1c(C)noc1C	u	1.41µM*	-39.8%	31.6µM*	13.6%	-1.7%
Cc1ccc(NS(=O)(=O)c2cccc(C(=O)NCC(c3ccc(F)cc3)N3CCOCC3)c2)cc1 (stereo unspecified)	u	10µM*	-29.9%	-20.0%	4.8%	-4.5%
C=CC(COCc1ccccc1)N(Cc1ccc(OC)cc1)S(=O)(=O)c1ccccc1Br (stereo unspecified)	1.8%	u	-18.4%	i	-6.1%	-4.4%
Cc1cc(N2CCCCCC2)n2nc(Cc3ccc(Cl)cc3)nc2n1	x	x	x	8.0%	x	x
